For part of these data: Measured potencies and affinities stand elsewhere. The source made the active and inactive calls.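 How the source made its calls, unless noted: active means calcium signal cut by more than 3 SD below the full-agonist control yet still positive, in both repeats and the earlier primary screen; inactive means the rest.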
Tests used:
[1] = test system: TRPC4 beta (transient receptor potential cation channel C4), mouse; experiment: TRPC4 cation channel opening, retest – cell-based, Fluo4 calcium, HEK293 TRPC4beta/mu-opioid, duplicates, 10 µM, confirmation (AID 2426;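 active means fluorescence ratio normalized to control raised more than 50% in primary screen plus both repeat runs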); details: Fluo4 calcium fluorescence, at 10 µM; hits give high values
[2] = test system: transient receptor potential cation channel C4 beta (TRPC4), mouse; experiment: TRPC4 cation channel opening, second retest – cell-based, second round, Fluo4, HEK293 TRPC4beta/mu-opioid, 1 µM, confirmation (AID 2461;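 active means primary screen active and over 50% activation in each of two duplicate runs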); details: Fluo4 calcium fluorescence, at 1 µM; hits give high values
[3] = test system: TRPC4 (transient receptor potential cation channel C4 beta), mouse; experiment: potentiation of DAMGO EC20 TRPC4 response – cell-based, second round, Fluo-4, HEK293 TRPC4beta/mu-opioid, 1 µM, confirmation (AID 2554;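 active means primary screen hit whose fluorescence ratio, in both repeats, exceeds the weak agonist control mean by 3 SD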); details: DAMGO EC20, Fluo-4 calcium flux, at 1 µM; hits give high values
[4] = test system: TRPC4 beta (transient receptor potential cation channel C4), mouse; experiment: potentiation of DAMGO EC20 TRPC4 response – cell-based, Fluo-4, HEK293 TRPC4beta/mu-opioid, confirmation (AID 2555;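 active means primary screen hit whose calcium fluorescence ratio, in both repeats, exceeds the weak agonist control mean by 3 SD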); details: DAMGO EC20, Fluo-4 calcium flux, at 10 µM; hits give high values
[5] = target: Short transient receptor potential channel 4 (Mus musculus) (UniProt Q9QUQ5); experiment: blockers of DAMGO-evoked TRPC4 calcium flux – cell-based, Fluo4, HEK293 TRPC4beta/mu-opioid, confirmation (AID 2636); details: at 10 µM; hits give high values
Sequence of Short transient receptor potential channel 4 (Mus musculus) (Q9QUQ5 whole entry, looked up): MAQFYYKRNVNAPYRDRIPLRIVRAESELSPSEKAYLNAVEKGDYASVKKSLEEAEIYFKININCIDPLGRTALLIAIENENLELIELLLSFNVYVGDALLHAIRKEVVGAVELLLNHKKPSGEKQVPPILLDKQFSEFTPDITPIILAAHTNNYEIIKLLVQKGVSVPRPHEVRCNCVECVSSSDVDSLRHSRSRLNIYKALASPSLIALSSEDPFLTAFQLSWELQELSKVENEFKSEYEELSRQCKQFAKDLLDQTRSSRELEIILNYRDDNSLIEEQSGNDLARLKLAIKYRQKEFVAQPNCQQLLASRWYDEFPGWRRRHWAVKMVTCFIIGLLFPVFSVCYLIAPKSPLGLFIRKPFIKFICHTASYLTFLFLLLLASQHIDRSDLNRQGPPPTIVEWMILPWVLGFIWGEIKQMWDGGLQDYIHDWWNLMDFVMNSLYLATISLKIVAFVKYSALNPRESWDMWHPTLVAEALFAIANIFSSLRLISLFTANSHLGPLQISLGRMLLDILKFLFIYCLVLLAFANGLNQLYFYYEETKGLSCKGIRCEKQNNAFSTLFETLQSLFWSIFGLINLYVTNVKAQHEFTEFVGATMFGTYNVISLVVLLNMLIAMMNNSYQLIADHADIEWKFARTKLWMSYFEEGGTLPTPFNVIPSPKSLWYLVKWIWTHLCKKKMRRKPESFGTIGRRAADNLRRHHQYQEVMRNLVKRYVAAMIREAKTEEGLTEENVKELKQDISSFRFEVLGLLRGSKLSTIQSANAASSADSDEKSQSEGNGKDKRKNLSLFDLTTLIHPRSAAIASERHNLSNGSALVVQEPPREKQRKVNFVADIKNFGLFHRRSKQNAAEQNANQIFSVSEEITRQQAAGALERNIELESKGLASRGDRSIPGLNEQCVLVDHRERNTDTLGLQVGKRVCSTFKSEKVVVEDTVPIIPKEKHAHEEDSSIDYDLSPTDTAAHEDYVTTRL

[6] = target: Short transient receptor potential channel 4 (Mus musculus) (UniProt Q9QUQ5); experiment: blockers of DAMGO-evoked TRPC4 calcium flux – cell-based, second round, Fluo4, HEK293 TRPC4beta/mu-opioid, 1 µM, confirmation (AID 2637;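 active means calcium signal ratio cut to more than 3 SD under the fully stimulated control mean yet still positive, in both repeats and the primary screen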;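 on inhibition: percent of integrated ratio relative to wells lacking test compound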); details: at 1 µM; hits give high values
[7] = target: Short transient receptor potential channel 4 (Mus musculus) (UniProt Q9QUQ5); experiment: calcium entry via TRPC4 opening agents – cell-based, HEK293 TRPC4/mu-opioid, Fluo-4 calcium, dose response (AID 434937;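 active means primary screen activator hit with a dose response curve and TRPC4 channel activation at any tested dose; inactive means no activation, no dose response, or not a primary hit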)
[8] = target: Short transient receptor potential channel 4 (Mus musculus) (UniProt Q9QUQ5); experiment: potentiation of DAMGO-evoked TRPC4 calcium signal – cell-based, HEK293 TRPC4/mu-opioid, Fluo-4 calcium, EC20 DAMGO, dose response (AID 434941;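 active means earlier screen potentiator hit that boosts the TRPC4 ion channel at some dose, with a dose response; inactive means no potentiation, no dose response, or not a prior hit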;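 further: calcium entry triggered by an EC20 dose of DAMGO at the co-expressed mu-opioid receptor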)
[9] = target: Short transient receptor potential channel 4 (Mus musculus) (UniProt Q9QUQ5); experiment: block of DAMGO-driven TRPC4 calcium entry – cell-based, HEK293 TRPC4/mu-opioid, Fluo-4 calcium, dose response (AID 434942;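 active means primary screen inhibitor hit that blocks the TRPC4 channel at some tested dose, yielding a dose curve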)
[10] = target: Short transient receptor potential channel 6 (Mus musculus) (UniProt Q61143); experiment: TRPC6 blockade by TRPC4 inhibitor hits – cell-based, HEK293, membrane potential dye, duplicate, selectivity assay for TRPC4 inhibitor project, confirmation (AID 434948;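 active means active in primary screen and both duplicates, each dropping signal beyond three positive-control SD with fluorescence still positive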); details: HEK293 TRPC6, membrane potential dye fluorescence, at 10 µM; inhibition: hits give high values, stimulated with maximal-effect acetylcholine unless noted; outcome: stimulated with maximal-effect acetylcholine unless noted
Sequence of Short transient receptor potential channel 6 (Mus musculus) (Q61143 whole entry, looked up): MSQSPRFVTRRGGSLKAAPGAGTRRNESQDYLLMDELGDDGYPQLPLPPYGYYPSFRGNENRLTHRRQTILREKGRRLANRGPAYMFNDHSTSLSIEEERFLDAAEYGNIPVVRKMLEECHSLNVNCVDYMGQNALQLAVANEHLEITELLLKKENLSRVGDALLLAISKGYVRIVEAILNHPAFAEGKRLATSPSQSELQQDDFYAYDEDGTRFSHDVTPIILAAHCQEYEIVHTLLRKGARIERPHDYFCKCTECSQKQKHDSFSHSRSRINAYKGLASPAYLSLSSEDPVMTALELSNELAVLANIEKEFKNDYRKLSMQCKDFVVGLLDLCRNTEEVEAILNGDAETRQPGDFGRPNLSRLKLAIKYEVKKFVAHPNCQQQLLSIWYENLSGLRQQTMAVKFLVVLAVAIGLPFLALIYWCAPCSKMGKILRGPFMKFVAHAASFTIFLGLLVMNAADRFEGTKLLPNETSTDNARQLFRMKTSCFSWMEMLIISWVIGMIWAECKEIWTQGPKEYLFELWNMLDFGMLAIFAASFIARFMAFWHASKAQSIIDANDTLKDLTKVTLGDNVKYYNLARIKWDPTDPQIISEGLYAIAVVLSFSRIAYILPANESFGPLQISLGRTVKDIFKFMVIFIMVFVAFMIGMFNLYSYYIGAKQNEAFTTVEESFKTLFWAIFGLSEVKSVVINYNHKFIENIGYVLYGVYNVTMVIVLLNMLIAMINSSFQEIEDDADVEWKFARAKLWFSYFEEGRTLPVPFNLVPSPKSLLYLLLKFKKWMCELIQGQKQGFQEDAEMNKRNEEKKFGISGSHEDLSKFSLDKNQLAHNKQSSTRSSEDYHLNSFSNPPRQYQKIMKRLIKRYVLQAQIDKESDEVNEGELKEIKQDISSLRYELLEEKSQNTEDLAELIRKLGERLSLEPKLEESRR

[11] = target: Short transient receptor potential channel 6 (Mus musculus) (UniProt Q61143); experiment: TRPC6 opening by TRPC4 activator hits – cell-based, HEK293, membrane potential dye, duplicate, selectivity assay for TRPC4 activator project, confirmation (AID 434950;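 active means membrane potential signal rise above negative control mean plus 3 SD in both duplicates, also active in the earlier TRPC4 screen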;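 on activation: 0% = buffer only wells and 100% = acetylcholine maximal-effect wells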); details: HEK293 TRPC6, membrane potential fluorescence, at 10 µM; activation: hits give high values; outcome: activation
[12] = target: Short transient receptor potential channel 6 (Mus musculus) (UniProt Q61143); experiment: positive modulators of mouse TRPC6 channel – HEK293 cells, membrane potential dye, duplicate, selectivity assay for TRPC4 potentiator project, confirmation (AID 434952;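 active means compound raising the membrane signal above positive-control mean plus 3 SD in both repeats, and a primary screen hit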); details: HEK293 TRPC6, membrane potential dye fluorescence, at 10 µM; maximal acetylcholine added after compound unless noted
[13] = target: Short transient receptor potential channel 4 (Mus musculus) (UniProt Q9QUQ5); experiment: calcium flux activators in TRPC4/5HT1a cells, counter-screen for TRPC4 activator project, cell-based, second counter screen, HEK293 TRPC4/5HT1a, Fluo-4 (AID 434977;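 active means calcium signal rise above buffer-control mean plus 5 SD in both duplicates, and also a hit in the primary screen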); details: Fluo-4 calcium flux, at 10 µM; hits give high values
[14] = serotonin-gated TRPC4 signal block – cell-based, second counter screen, HEK293 TRPC4/5HT1a, Fluo-4, counter-screen for TRPC4 inhibitor project, confirmation (AID 434978;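 active means primary screen active whose calcium signal fell more than 3 SD beyond the full-serotonin control mean in both duplicate plates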;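 on outcome: serotonin given first at submaximal then at maximal dose after compound preincubation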); details: Fluo-4 calcium flux, at 10 µM; inhibition: hits give high values, serotonin added to trigger calcium flux unless noted; outcome: serotonin added to trigger calcium flux unless noted
[15] = test system: TRPC4 (mouse), co-expressed with 5HT1a in HEK293; experiment: enhancement of serotonin-evoked TRPC4 response – cell-based, second counter screen, HEK293 TRPC4/5HT1a, Fluo-4, counter-screen for TRPC4 potentiator project, confirmation (AID 434979;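 active means signal rise over 3 SD above mean of control wells given weak agonist, in both repeats and first screen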); details: Fluo-4 calcium flux, at 10 µM; outcome: serotonin added at its EC20 dose unless noted; potentiation: hits give high values, serotonin added at its EC20 dose unless noted
[16] = nonspecific calcium rise without TRPC4 – cell-based, HEK293 mu-opioid receptor line, counter-screen for TRPC4 activator project, confirmation (AID 449723;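 active means hit in primary screen, with calcium signal over 5 SD above buffer well mean in both duplicates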;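 further: counter screen cells carry the mu-opioid receptor alone and lack TRPC4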); details: HEK293 mu-opioid cells, Fluo-4 calcium fluorescence, at 10 µM; hits give high values
[17] = nonspecific potentiation of DAMGO calcium response – cell-based, HEK293 mu-opioid receptor line, counter-screen for TRPC4 allosteric potentiator project, confirmation (AID 449724;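 active means calcium signal rise more than 3 SD above the low-dose agonist control mean, in both duplicate plates and the primary screen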); details: HEK293 mu-opioid receptor cells, Fluo-4 calcium flux, at 10 µM; compound added before EC20 DAMGO stimulus unless noted

COC(=O)C1=C(c2cc3ccccc3s2)C[C@@H]2CC[C@H]1N2C(=O)NCCO
active: activation [11] 27%
inactive: outcome [1] | outcome [2] | outcome [3] | outcome [4] | outcome [5] | outcome [6] | outcome [7] | outcome [8] | outcome [9] | outcome [10] | outcome [12] | outcome [13] | outcome [14] | outcome [15] | outcome [16] | outcome [17]

COc1ccc2[nH]cc(CCN(C)C)c2c1
active: potentiation [3] 7%
inactive: outcome [1] | outcome [2] | outcome [4] | outcome [5] | outcome [6] | outcome [7] | outcome [9] | outcome [10] inactive [setting not given] | outcome [11] | outcome [12] inactive [setting not given] | outcome [13] | outcome [14] inactive [setting not given] | outcome [15] inactive [setting not given] | outcome [16] | outcome [17] inactive [setting not given]

Cc1cc(OC(C)C(=O)NCc2ccncc2)c2c3c(c(=O)oc2c1)CCCC3 (stereo not given)
inactive: outcome [1] | outcome [2] | outcome [3] | outcome [4] | outcome [5] | outcome [6] | outcome [7] | outcome [8] | outcome [9] | outcome [10] | outcome [11] | outcome [12] | outcome [13] | outcome [14] | outcome [15] | outcome [16] | outcome [17]

COc1cccc(O)c1CN1CCCC(C(=O)c2sccc2C)C1 (stereo not given)
active: inhibition [5] 94% | inhibition [6] 40% | inhibition [14] 29.8%
inactive: outcome [1] | outcome [2] | outcome [3] | outcome [4] | outcome [7] | outcome [8] | outcome [10] | outcome [11] | outcome [12] | outcome [13] | outcome [15] | outcome [16] | outcome [17]

Cc1ccc(C2CN(C)CC2C(=O)c2ccc(F)cc2)cc1 (stereo not given)
active: inhibition [5] 87% | inhibition [6] 42% | inhibition [14] 38%
inactive: outcome [1] | outcome [2] | outcome [3] | outcome [4] | outcome [7] | outcome [8] | outcome [10] | outcome [11] | outcome [12] | outcome [13] | outcome [15] | outcome [16] | outcome [17]

O=C(c1ccc(Cl)cc1)C1CCCN(C2CCSCC2)C1 (stereo not given)
active: inhibition [5] 86% | inhibition [6] 64% | inhibition [14] 31.4%
inactive: outcome [1] | outcome [2] | outcome [3] | outcome [4] | outcome [7] | outcome [8] | outcome [10] | outcome [11] | outcome [12] | outcome [13] | outcome [15] | outcome [16] | outcome [17]

CCN1CCN(Cc2cc(Br)ccc2O)CC1
inactive: outcome [1] | outcome [2] | outcome [5] | outcome [6] | outcome [7] | outcome [9] | outcome [10] | outcome [11] | outcome [12] | outcome [13] | outcome [14] | outcome [16] | outcome [17]
active: potentiation [3] 19% | potentiation [4] 22% | potentiation [15] 16.8%

Cc1cccc(N2CCc3c2nc2ccccc2c3N)c1
active: inhibition [5] 67% | inhibition [6] 51% | inhibition [14] 24.6%
inactive: outcome [1] | outcome [2] | outcome [3] | outcome [4] | outcome [7] | outcome [8] | outcome [10] | outcome [11] | outcome [12] | outcome [13] | outcome [15] | outcome [16] | outcome [17]

N=c1n(CCO)c2ccccc2n1Cc1ccccc1
active: inhibition [5] 86% | inhibition [6] 48% | inhibition [14] 42.9%
inactive: outcome [1] | outcome [2] | outcome [3] | outcome [4] | outcome [7] | outcome [8] | outcome [10] | outcome [11] | outcome [12] | outcome [13] | outcome [15] | outcome [16] | outcome [17]

CCc1nccc2c1[nH]c1ccccc12
inactive: outcome [1] | outcome [2] | outcome [3] | outcome [4] | outcome [7] | outcome [8] | outcome [10] | outcome [11] | outcome [12] | outcome [13] | outcome [15] | outcome [16] | outcome [17]
active: inhibition [5] 93% | inhibition [6] 63% | inhibition [14] 9.99%

CCN(CC)c1ccc([N+](=O)[O-])c2cccnc12
active: inhibition [5] 93% | inhibition [14] 28%
inactive: outcome [1] | outcome [2] | outcome [3] | outcome [4] | outcome [6] | outcome [7] | outcome [8] | outcome [10] | outcome [11] | outcome [12] | outcome [13] | outcome [15] | outcome [16] | outcome [17]

O=C(CN1CCCC1)Nc1ccc(Cl)cc1C(=O)c1ccccc1
inactive: outcome [1] | outcome [2] | outcome [3] | outcome [4] | outcome [6] | outcome [7] | outcome [8] | outcome [10] | outcome [11] | outcome [12] | outcome [13] | outcome [15] | outcome [16] | outcome [17]
active: inhibition [5] 90% | inhibition [14] 21.8%

COc1ccc(OC)c(N2Cc3ccccc3C2=N)c1
inactive: outcome [1] | outcome [2] | outcome [3] | outcome [4] | outcome [7] | outcome [8] | outcome [10] | outcome [11] | outcome [12] | outcome [13] | outcome [15] | outcome [16] | outcome [17]
active: inhibition [5] 96% | inhibition [6] 56% | inhibition [14] 21.8%
